# Inconclusive results are not listed. A call without a number means that no potency is given here. Calls of active or inactive are those of the source. The call rests on the fitted dose curve; in most records, active means well fitted inhibition curve with a large enough effect; inconclusive means small, poorly fitted or top-dose-only effect; inactive means no such curve, though single readings can be large or run the other way.
# System: Zika virus NS2B-NS3 protease (linked construct)
# Assay: Primary screen NINDS Rhodamine qHTS for Zika virus inhibitors (AID 1347160); further: nearly all actives have a fitted effect of over 55% in size
# Settings: purified NS2B-NS3 protease, Rhodamine110 substrate fluorescence; series mostly up to 57.1 µM
# Procedure, shortened: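 Percent inhibition, normalized to uninhibited and enzyme-free controls, is fitted to a 4-parameter Hill equation. Fluorescence change comes from a 15-min cleavage of 1.5 microM bis-peptide Rhodamine110 substrate by 25 nM linked NS2B-NS3 at room temperature.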
row,SMILES,Potency
1,COc1c(C(C)C)c(O)c(O)c2c1C(OC)[C@H]1OC(=O)[C@@]23CCCC(C)(C)[C@H]13 (stereo partly drawn),inactive
2,CCC(CC)C(c1ccc(Nc2nc3ccccc3s2)cc1)n1cncn1 (stereo not drawn),inactive
3,CC(C)c1noc(C2CCN(c3ncnc(Nc4ccc(S(C)(=O)=O)cc4F)c3[N+](=O)[O-])CC2)n1,inactive
4,C=C(C(=O)OC[C@H]1O[C@@H](OC(=O)/C=C/c2ccccc2)[C@H](O)[C@@H](O)[C@@H]1O)C(O)CO (stereo partly drawn),inactive
5,O[C@@](Cc1ncc(CC2(C(F)(F)F)CC2)[nH]1)(c1ccc(-n2cccn2)cc1)C(F)(F)F,inactive
6,C=C1C(=O)OC2/C=C(\CO)CC/C=C(\C=O)C(O)C(OC(=O)C(C)CC)C12 (stereo not drawn),inactive
7,CCCn1cc2c(nc(NC(=O)Nc3ccc(OC)cc3)n3nc(-c4ccco4)nc23)n1,inactive
8,Cc1c(NC(=O)c2cc3c(s2)CCCC3)cccc1-c1cn(C)c(=O)c(Nc2ccc(C3C(=O)N(C)CCN3C)cc2)n1 (stereo not drawn),inactive
9,CCC(C(C)O)n1ncn(-c2ccc(N3CCN(c4ccc(OCC5COC(Cn6cncn6)(c6ccc(F)cc6F)C5)cc4)CC3)cc2)c1=O (stereo not drawn),inactive
10,COc1cc(N2CCC(O)CC2)ccc1Nc1nc(Nc2ccccc2S(=O)(=O)C(C)C)c2[nH]cnc2n1,inactive
11,O=C([C@@H]1CCCN(c2ccc3[nH]c(C4(n5cc(Cl)cn5)CC4)nc3n2)C1)N1CCCC1,inactive
12,C/C=C(\C)C(=O)OC1C=C(C)CC(OC(=O)c2ccc(O)cc2)C2C1(C)CCC2(O)C(C)C (stereo not drawn),inactive
13,Cc1cc(C(C)Nc2ccccc2C(=O)O)c2nc(N3CCOCC3)cc(=O)n2c1 (stereo not drawn),inactive

# Source: PubChem BioAssay (NCATS)
